TDP1 inh – qHTS Assay for Inhibitors of Tyrosyl-DNA Phosphodiesterase (TDP1); Tyrosyl-DNA phosphodiesterase 1 (Homo sapiens), Q9NUW8; recombinant TDP1, AlphaScreen DNA substrate cleavage; Potency, µM (doses to about 130 µM), inactives show top-dose activity change, negative = inhibition, usual class: inhibitors; 350,000 tested, 0.28% active; AID 485290, 2010; also: % is scaled to controls: 0 for no effect and ±100 for the full control effect; nearly all actives have a fitted effect of over 40% in size
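Recombinant E. coli-expressed Tdp1 (1 nM) preincubated with compound 15 min at RT, then 5'-biotin/3'-phosphotyrosine-FITC DNA substrate (15 nM) added for 5 min. AlphaScreen beads (10 ug/ml) added, 10 min RT; tyrosine-FITC cleavage read as signal loss.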
POLI inh – qHTS for Inhibitors of Polymerase Iota; DNA polymerase iota (Homo sapiens), Q9UNA4; Pol iota fluorescent replication assay, 10 min; Potency, µM (titrated, usually from 115 µM), without a hit: top-dose activity, negative = inhibition, actives largely listed as inhibitors; 390,000 tested, 1% active
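Fluorescent replication assay read twice, at 0 min and 10 min after adding 50 nM (final) substrate. Enzyme (10 nM) and compounds were first incubated 15 min at room temperature; enzyme-free buffer wells were negative controls.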
Pol eta inh – qHTS for Inhibitors of Polymerase Eta. 390,000 tested, 1.2% active. recombinant Pol eta, fluorescent DNA replication assay. Potency, µM (highest dose often 114 µM), without a hit: at the top dose activity change, negative = inhibition, hits mostly inhibitors. AID 588591, 2011; also: % is scaled to controls: 0 for no effect and ±100 for the full control effect
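Pol eta (10 nM) was preincubated with compounds for 15 min at room temperature, after which fluorescent replication substrate (50 nM final) was added to start the reaction. Fluorescence was read kinetically at 0 and 10 min.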
POLB inh – qHTS Assay for Inhibitors of DNA Polymerase Beta. P06746. Pol beta primer extension/strand displacement, fluorescence kinetic. Potency, µM (titrated, usually from 114 µM), inactives show top-dose activity change, negative = inhibition, most hits filed as inhibitors. 340,000 tested, 1.3% active; also: % is scaled to controls: 0 for no effect and ±100 for the full control effect
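Pol beta (10 nM) and compounds were preincubated 15 min at room temperature, then 50 nM substrate (final) started primer extension/strand displacement. Reads were taken at 0 and 10 min; concentration-response data were fitted to a four-parameter Hill equation.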
Pol kappa inh – qHTS for Inhibitors of Polymerase Kappa. AID 588579, 2011. 400,000 tested, 0.53% active. Potency, µM (doses to about 107 µM), without a hit: at the top dose activity, negative = inhibition, most hits filed as inhibitors. purified Pol kappa, fluorescent DNA synthesis assay, 10 min; also: % is scaled to controls: 0 for no effect and ±100 for the full control effect
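Kinetic fluorescence screen: compound preincubated 15 min RT with 10 nM enzyme; 50 nM substrate (final) initiates; reads at 0/10 min.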
An asterisk follows results filed as active; ? = inconclusive; · = no result given; ! = not active in a repeat; [ ] = another dose, or the depositor's remark. Compounds with a hit are over-represented: about 2.4% of the library has one in this group of screens. Calls follow the shape of the dose curve; as a rule, active = well fitted curve in the direction sought with a large enough effect; inconclusive = small, poorly fitted or top-dose-only effect, or another doubt; inactive = no such curve, though single readings can be large; an effect the other way counts as inactive or inconclusive. Potency is read from the fitted curve at half-maximal effect.

SMILES	TDP1 inh	POLI inh	Pol eta inh	POLB inh	Pol kappa inh
O=C(/C=C/c1ccco1)Oc1cccc2cccnc12	-8%	?	-25%	?	-10%
COc1ccc(N(CC(=O)NCCc2ccc(C)cc2)S(=O)(=O)c2c(C)nn(C)c2C)cc1	0%	-3%	-15%	-17%	-4%
Cc1c(N2C(=O)/C(=C/C3CC=CCC3)SC2=S)c(=O)n(-c2ccccc2)n1C (centres undefined)	·	18µM*	-2%	-29%	-16%
O=C1CN(C(=O)/C=C/c2ccco2)c2ccccc2N1	45µM*	?	?	?	-14%
Cc1ccc(-c2nnn3c2nc(NCc2ccc4c(c2)OCO4)c2ccccc23)cc1	-6%	7%	-11%	5%	-8%
CS(=O)(=O)C1=NSC2=NC(=O)/C(=C\c3ccc(OC(=O)c4ccco4)cc3)C(=N)N21	-21%	·	·	?	·
CCN1/C(=C/c2cc[n+](C)cc2)C=Cc2cc(C)ccc21	9%	?	?	22µM*	-20%
COc1ccc(C2/C=C\CN(C(=O)C3CCCCC3)C(C)C(=O)N2Cc2ccc(F)cc2)cc1 (centres undefined)	7%	-1%	·	·	-6%
C[C@@H]1NC(=O)c2cc([N+](=O)[O-])cc(I)c2OCC[C@@H](C(N)=O)NC(=O)[C@H](CCC(=O)O)NC1=O	5%	·	·	-12%	·
CC1CCCN(S(=O)(=O)c2ccc(NC(=O)Cn3nnc(-c4ccccc4F)n3)cc2)C1 (centres undefined)	11%	4%	-23%	7%	-18%
Cn1c(=O)c2nc3ccc(NC(=O)C(F)(F)F)cc3nc2n(C)c1=O	5%	41%	-10%	2%	-4%
O=C(Cc1cccs1)Nc1nnc(SCc2ccc(Br)cc2)s1	-2%	?	?	32µM*	?
CC(C)N1CCN(Cc2cccc(-c3ccco3)c2)CC1CCO (centres undefined)	·	41%	-20%	10µM*	-7%
O=C(COc1c(Br)cc(Br)cc1Br)N/N=C/c1ccco1	1%	11%	-11%	37%	19%
CCCSc1nc2sc3c(c2c(=O)[nH]1)CCN(Cc1ccccc1)C3	5%	12%	?	40µM*	-15%
O=C1c2ccccc2C(=O)c2[nH]c(=O)[nH]c21	·	14µM*	32µM*	50µM*	?
O=c1cc(-c2ccc(O)cc2)oc2cc(O)cc(O)c12	7%	?	?	-12%[57.1 µM]	20µM*!
Cc1ccc(CNc2ccc3nnc(-c4ccccc4)n3n2)cc1	3%	28%	?	56µM*	0%
CC[C@H](C)[C@H](NC(=O)[C@H](C)NC(=O)CNC(=O)[C@H](CCCCN)NC(=O)[C@H](CC(N)=O)NC(=O)[C@H](CO)NC(=O)CN)C(=O)N[C@H](C(=O)NCC(=O)N[C@@H](CC(C)C)C(=O)N[C@@H](CCSC)C(=O)O)[C@@H](C)CC	8%	·	·	·	2%[60.1 µM]
O=C(C1=C(O)C(=O)N(c2nc3ccc(Cl)cc3s2)C1c1ccco1)c1ccco1 (centres undefined)	-2%	7.9µM*	20µM*	·	40µM*
COc1ccc2c(c1)c1c(c(=O)n(-c3cccc(Cl)c3)c(=O)n1CC(=O)N1CCCC1)n2C	3%	0%	-1%	6%	-9%
CC(=O)c1cccc(CN2CCCC(C(=O)Nc3ccc(-c4ccco4)cc3)C2)c1 (centres undefined)	9%	45µM*	?	-2%	-6%
C[N+]1(Cc2ccccc2)CCC(C(=O)OCC2CCCC2)CC1 (centres undefined)	6%	·	·	·	7%[19.4 µM]
O=c1c2cc(Br)cc(Br)c2oc2nc3n(c(=O)c12)CCCS3	-4%	·	·	?	·
O=C1C(O)=C(O)C(=O)c2ccccc21	·	7.9µM*	32µM*	·	-14%
Cc1nnc(NC(=O)Cc2cccs2)s1	-1%	45µM*	?	35µM*	?
N#Cc1c(C(F)(F)F)cc(-c2cccs2)nc1SCC(=O)Nc1ccc(Cl)cc1	·	10%	-15%	23%	-11%
COCCN(C(=O)COC(=O)/C=C/c1ccco1)c1c(N)n(Cc2ccccc2)c(=O)[nH]c1=O	25µM*	?	?	28µM*	-32%
CCOC(=O)c1ccc(NC2=CC(c3ccc(O)c(OCC)c3)N(c3ccc(C(=O)OCC)cc3)C2=O)cc1 (centres undefined)	5%	-9%	6%	31%	-3%
